Bioassay records deposited in PubChem by The Scripps Research Institute Molecular Screening Center.
hgDAF-12 ag: H. glycines DAF-12 receptor agonists, primary screen, cell-based, luminescence, HEK293, GAL4 fusion, UAS-luciferase. Nuclear hormone receptor DAF-12 (Heterodera glycines), GAL4 fusion. activation, % at 6.8 µM. 1.8% of 370,000 active. HEK293 GAL4-hgDAF12 UAS-luciferase reporter, agonist luminescence; normalized to butyrate control;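 active means activation above a cutoff set at the mean of all screened compounds plus 3 SD, cut at about 10% in these data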;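 further: 0% = DMSO wells and 100% = sodium butyrate wells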
hcDAF-12 act: H. contortus DAF-12 nuclear receptor activators, primary screen, cell-based, luminescence, HEK293, lit1-tk-luc reporter; HEK293 hcDAF-12 lit1-tk-luc reporter; 0% DMSO, 100% Δ7-dafachronic acid; activation, % at 6.8 µM; 1.4% of 370,000 active; AID 652067, 2013;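 active means activation above the mean of all tested compounds plus 3 SD, cut at about 5.5% in these data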;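 further: 100% = response to 3 µM Δ7-dafachronic acid high control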
ssDAF-12 act: S. stercoralis DAF-12 nuclear receptor activators, primary screen, cell-based, luminescence, HEK293, GRIP1 co-expression, lit1-tk-luc; Nuclear hormone receptor DAF-12 (Strongyloides stercoralis); HEK293 ssDAF-12/GRIP1 lit1-tk-luc reporter; % of 3 µM dafachronic acid response; activation, % at 6.8 µM; 1% of 370,000 active;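 active means activation above the mean over all tested compounds plus 3 SD, cut at about 0.9% in these data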;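 further: 0% = DMSO-only wells and 100% = 3 µM delta7-dafachronic acid wells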
DAX1 inh-1: DAX1 (NR0B1) inhibitors, primary screen, cell-based, HEK293, Gal4-DAX1, luciferase luminescence; 0.99% of 340,000 active; inhibition, % at 6.75 µM; Nuclear receptor subfamily 0 group B member 1 (Homo sapiens), P51843; HEK293 Gal4-DAX1 luciferase reporter;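 active means inhibition above the mean over all tested compounds plus 3 SD, cut at about 4.2% in these data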;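 further: 0% = DAX1-transfected cells with DMSO and 100% = empty-vector control cells with DMSO; inhibition shows as a rise in luminescence from relieved DAX1 repression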
Target sequence (P51843 207-470 limits assumed): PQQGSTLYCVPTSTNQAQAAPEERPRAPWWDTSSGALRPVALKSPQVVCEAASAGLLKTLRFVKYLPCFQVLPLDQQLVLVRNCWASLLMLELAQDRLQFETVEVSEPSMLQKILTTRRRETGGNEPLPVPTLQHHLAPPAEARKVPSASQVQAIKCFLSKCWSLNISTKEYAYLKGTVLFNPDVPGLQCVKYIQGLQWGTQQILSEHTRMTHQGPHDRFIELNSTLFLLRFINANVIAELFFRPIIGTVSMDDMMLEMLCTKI
DAX1 inh-2: DAX1 (NR0B1) inhibitors on StAR promoter, primary screen, cell-based, luminescence, SF-1 (NR5A1), full-length DAX-1 | HEK293T StAR-luciferase reporter, SF-1/DAX-1 repression relief | 1.1% of 370,000 active | inhibition, % at 6.8 µM | AID 652010, 2013;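 active means inhibition above the mean over all tested compounds plus 3 SD, cut at about 3.6% in these data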;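 further: 0% = DAX-1 cells with DMSO and 100% = cells lacking DAX-1 with DMSO; higher inhibition means more luminescence from relief of DAX-1 repression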
* marks the source's active call; other numbers are inactive results; x = no result given. Only some compounds are listed: those with a hit (about 4.1% of all), similar ones and a draw of the others.

SMILES	hgDAF-12 ag	hcDAF-12 act	ssDAF-12 act	DAX1 inh-1	DAX1 inh-2
COc1ccc(NC(=O)Nc2cc(C)ccc2OC)cc1	2.5	-2.0	-1.6	0.0	-0.3
CC(OC(=O)c1nccnc1N)C(=O)Nc1ccc(S(=O)(=O)N2CCCC2)cc1 (centres undefined)	-1.2	-1.3	-1.0	4.6*	0.5
CCc1ccc(-c2csc(NC(=O)C3=COCCO3)n2)cc1	4.7	1.7	-0.4	0.7	4.2*
O=C(O)Cn1c2c(c3ccccc31)CSc1ccc(Cl)cc1-2	1.4	7.5*	0.8	1.5	-0.3
COc1ccc2c(c1)CC/C(=C\c1ccc(C)o1)C2=O	6.8	2.7	-1.3	4.9*	2.2
COC(=O)c1c(-c2ccc(OC)cc2)c2c(c3c4cc(OC)ccc4n(C(=O)c4ccccc4)c13)C(=O)N(C)C2	-1.2	-0.6	-1.2	x	-2.4
Cc1nnc(SC(C)C(=O)Nc2ccc3ccccc3c2)[nH]c1=O (centres undefined)	4.2	5.5	1.3*	2.1	0.1
Cc1ccsc1/C=C1\CCC(C2CCCC2)C1=O (centres undefined)	9.3	0.8	-0.4	5.6*	1.1
O=C(NCC1CCCO1)c1nn2c(C(F)(F)F)cc(-c3cccs3)nc2c1Br (centres undefined)	-2.7	-1.7	-1.2	2.0	0.7
CCCc1nc2ccc(Cl)cn2c1Cc1ccsc1	-0.7	0.9	1.0*	x	0.3
CCCCc1cc(=O)oc2cc(C)cc(OCC(=O)N3C[C@H]4C[C@@H](C3)c3cccc(=O)n3C4)c12	0.9	-0.8	-1.0	7.0*	0.9
CCC1CCCCN1C(=O)c1ccc(OC2CCN(Cc3ccccn3)CC2)cc1 (centres undefined)	11.2*	-2.5	-1.1	-0.3	-2.0
CCCCN1CCC(COC(=O)c2cc(Cl)c(N)c3c2OCCO3)CC1	4.2	-2.1	-1.1	1.8	4.5*
Cc1cc(C)c(C2=NOC3c4ccccc4OCC23)c(C)c1 (centres undefined)	2.1	-2.6	-0.6	x	0.0
COc1cccc(OCc2cc(C(=O)N(C)Cc3nc(C)cs3)no2)c1	6.4	2.4	-0.1	1.5	4.5*
CCCCOc1ccc(C(=O)NC2CCCCN(Cc3cccc(C(F)(F)F)c3)C2=O)cc1 (centres undefined)	2.7	-5.8	-1.8	x	-3.8
Cc1ccccc1CN1CCCCC(NC(=O)C2CCCC2)C1=O (centres undefined)	1.4	-4.2	-1.4	x	-1.6
c1ccc(-c2nc3c4ccccc4ccn3c2CC2CCCCC2)cc1	6.0	5.6*	0.5	x	1.2
COc1cccc(/C=N/NC(=O)CCNc2n[nH]c(=O)[nH]c2=O)c1OC	-4.8	-2.5	1.5*	-0.6	1.5
Brc1ccc2nc(-c3ccco3)c(Cc3ccsc3)n2c1	1.1	2.3	1.0*	x	-0.9
CC(C)(C)N1Cc2nnn(Cc3ccccc3)c2-c2cc(N3CCCC3)ccc2S1(=O)=O	-1.4	-2.1	-1.2	x	-0.8
N#Cc1ccccc1OCC(=O)Nc1ccc2c(c1)OCCO2	11.7*	6.5*	-0.5	0.9	4.1*
O=C(Nc1ccc(F)cc1)N1CCc2ccccc2C1	11.1*	1.4	0.4	0.6	0.8
N#C/C(=C(/O)CSc1ncn[nH]1)c1nc2ccccc2[nH]1	-0.3	6.5*	-0.5	0.0	0.7
COc1ccc(-c2cc(C(=O)N3CCCCCC3)no2)cc1OC	10.5*	0.8	-0.5	1.0	0.4
SMILES	hgDAF-12 ag	hcDAF-12 act	ssDAF-12 act	DAX1 inh-1	DAX1 inh-2
COc1ccc(-c2c(Cc3ccccc3)nc(NC(=O)c3ccccc3F)n2C)cc1	0.0	-0.9	-1.1	x	0.4
O=c1cc(N2CCN(c3ccnc4cc(Cl)ccc34)CC2)[nH]c(=O)n1C1CCCCC1	-4.8	-5.3	-2.6	x	x
Cc1ccc(NC(=O)C(C)N2C(=O)c3ccccc3S2(=O)=O)cc1Cl (centres undefined)	0.0	1.5	-1.0	-0.1	1.5
Cn1c(C(=O)N2CCCC(C(=O)O)C2)cc2sccc21 (centres undefined)	0.4	0.6	-1.1	0.1	0.2
Cc1ccc(Sc2ncccc2C(=O)N(C)Cc2cccs2)c(C)c1	1.3	-2.0	-1.8	4.6*	-0.1
COC(=O)CCCCCCCCC(=O)Nc1nc2ccccc2s1	1.3	-0.1	-0.7	0.2	-0.2
COC(=O)CCCC(=O)OC	0.4	2.5	-1.3	4.3*	0.1
COc1ccc(/C=N/NC(=O)c2ccncc2)cc1OC	-2.2	-2.0	-1.0	-0.4	0.1
CC(C)(C)c1cc(NC(=O)c2c(F)cccc2Cl)n(-c2ccccc2)n1	-1.3	0.2	-1.3	4.5*	-0.5
CC1CCN(CCCCOc2ccc(Cl)cc2)CC1	x	x	x	0.8	x
O=CNc1ccc2c(c1)Cc1cc([N+](=O)[O-])ccc1-2	7.6	0.2	-1.0	-2.8	-4.1
CN(C)C(=O)c1c([N+](=O)[O-])c(C(C)(C)C)nn1C	0.6	-0.3	-1.3	0.5	0.1
Cc1onc(-c2ccccc2)c1C(=O)N1CCCc2ccccc21	1.1	0.3	1.0*	-0.9	1.0
Cc1cc(=O)[nH]c(SCC(=O)Nc2cccc(Cl)c2F)n1	-0.9	-2.2	-1.7	x	-0.6
O=C(Nc1ccccc1Cl)O[C@@H]1CC[C@@]23CCCN2C(=O)CCC[C@H]3C1	-1.7	-1.0	-2.2	x	x
CC1(C)CC(=O)C=C(c2ccc(COC(=O)c3ccc(Br)cc3)cc2)C1=O	2.5	-1.6	-1.0	x	0.1
CCCCn1c(N)c(N(CC(C)C)C(=O)c2ccc(S(=O)(=O)N(CC)c3ccccc3)cc2)c(=O)[nH]c1=O	-2.3	1.0	1.4*	1.4	-0.2
c1ccc(COc2ccc(OCCn3cncn3)cc2)cc1	12.9*	3.9	-0.2	1.2	2.7
CC(=O)Nc1ccc(S(=O)(=O)NCc2cccnc2)cc1	0.5	6.0*	-1.5	0.5	-0.1
